What all share (conditions): mRNA level, 48 h; actives raise or lower the signal
Read-out in assay [1]: growth arrest and DNA damage 45 (GADD45A), GADD45A (gene 1647)
Put plainly: LTEA_HepaRG_GADD45A: Life Technologies and Expression Analysis (LTEA) Assay for growth arrest and DNA damage 45 (GADD45A) using HepaRG (AID 2283458). An outline of the steps:
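Eight-point concentration-response in HepaRG cells: 48 h chemical exposure, 0.5% DMSO vehicle, top dose 100 uM. Normalized qRT-PCR mRNA readout with bidirectional fitting relative to DMSO.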

Read-out in assay [2]: Forkhead box O3 (FOXO3), FOXO3 (gene 2309)
The experiment in a line: LTEA_HepaRG_FOXO3: Life Technologies and Expression Analysis (LTEA) Assay for Forkhead box O3 (FOXO3) using HepaRG (AID 2283459). The method in brief: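 qRT-PCR readout of FOXO3 transcript, normalized to three housekeeping genes (ACTB, GAPDH, POLR2A); gain or loss fitted against 0.5% DMSO vehicle. HepaRG cells, 48 h chemical exposure, 8-point half-log series, top 100 uM.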

Read-out in assay [3]: ABC Transporter (ABCB1), ABCB1 (gene 5243)
Put plainly: LTEA_HepaRG_ABCB1: Life Technologies and Expression Analysis (LTEA) Assay for ABC Transporter (ABCB1) using HepaRG (AID 2283460). The method in brief: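 HepaRG, 48 h exposure, 8-pt half-log series from 100 uM, 0.5% DMSO vehicle, duplicates. Readout: ABCB1 transcript by Fluidigm TaqMan qRT-PCR, housekeeping-normalized; bidirectional curve fit vs DMSO baseline.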

Read-out in assay [4]: growth arrest and DNA damage 45 (GADD45B), GADD45B (gene 4616)
Put plainly: LTEA_HepaRG_GADD45B: Life Technologies and Expression Analysis (LTEA) Assay for growth arrest and DNA damage 45 (GADD45B) using HepaRG (AID 2283461). The method in brief:
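HepaRG, ~100,000 cells/well, 48 h plating; serum-free induction medium; cpd 100 uM top, half-log x8, 0.5% DMSO, duplicate, 48 h; lysis in RLT, RNA isolation, qRT-PCR; norm ACTB/GAPDH/POLR2A; bidirectional fit vs DMSO.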

Read-out in assay [5]: ABC Transporter (ABCC3), ABCC3 (gene 8714)
The experiment in a line: LTEA_HepaRG_ABCC3: Life Technologies and Expression Analysis (LTEA) Assay for ABC Transporter (ABCC3) using HepaRG (AID 2283462). The method in brief: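 Human HepaRG, 48 h dosing, 8-pt half-log series from 100 uM, 0.5% DMSO vehicle, duplicates. ABCC3 mRNA by TaqMan qRT-PCR, housekeeping-normalized; bidirectional curve fit vs DMSO.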

Read-out in assay [6]: ABC Transporter (ABCB11), ABCB11 (gene 8647)
The experiment in a line: LTEA_HepaRG_ABCB11: Life Technologies and Expression Analysis (LTEA) Assay for ABC Transporter (ABCB11) using HepaRG (AID 2283463). An outline of the steps: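 HepaRG, 48 h exposure, 8-pt half-log CRC top 100 uM, 0.5% DMSO vehicle, duplicates. Readout: TaqMan qRT-PCR of ABCB11 mRNA, housekeeping-normalized (ACTB/GAPDH/POLR2A). Bidirectional fit vs DMSO baseline.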

Read-out in assay [7]: ABC Transporter (ABCC2), ABCC2 (gene 1244)
Put plainly: LTEA_HepaRG_ABCC2: Life Technologies and Expression Analysis (LTEA) Assay for ABC Transporter (ABCC2) using HepaRG (AID 2283464). An outline of the steps: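 HepaRG, 48 h post-plating; serum-free induction medium; cpd 8-pt, 100 uM top, half-log, 0.5% DMSO, duplicate, 48 h. Readout: ABCC2 mRNA by qRT-PCR, norm. ACTB/GAPDH/POLR2A. Bidirectional fit vs DMSO baseline.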

Read-out in assay [8]: Broad substrate specificity ATP-binding cassette transporter ABCG2 (Homo sapiens) (UniProt Q9UNQ0)
Put plainly: LTEA_HepaRG_ABCG2: Life Technologies and Expression Analysis (LTEA) Assay for ABC Transporter (ABCG2) using HepaRG (AID 2283465). The method in brief: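 HepaRG, 48 h exposure, 8-pt half-log series from 100 uM, 0.5% DMSO vehicle, duplicates. Readout: ABCG2 transcript by qRT-PCR (Fluidigm array), housekeeping-normalized; bidirectional curve fit relative to DMSO baseline.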

Read-out in assay [9]: ATP-citrate lyase (ACLY), ACLY (gene 47)
Put plainly: LTEA_HepaRG_ACLY: Life Technologies and Expression Analysis (LTEA) Assay for ATP-citrate lyase (ACLY) using HepaRG (AID 2283466). The method in brief:
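qRT-PCR readout of ACLY transcript after 48 h chemical treatment of HepaRG cells; expression normalized to three housekeeping genes. Eight-point half-log series, highest 100 uM, 0.5% DMSO vehicle. Gain or loss fitted against DMSO baseline.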

Read-out in assay [10]: Peroxisomal acyl-coenzyme A oxidase 1 (ACOX1) gene, ACOX1 (gene 51)
Put plainly: LTEA_HepaRG_ACOX1: Life Technologies and Expression Analysis (LTEA) Assay for Peroxisomal acyl-coenzyme A oxidase 1 (ACOX1) gene using HepaRG (AID 2283467). An outline of the steps:
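HepaRG, 48 h chemical exposure, 8-pt half-log series from 100 uM top, 0.5% DMSO vehicle, duplicates. Readout: ACOX1 mRNA by Fluidigm qRT-PCR, housekeeping-normalized; bidirectional fit vs DMSO baseline.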

Read-out in assay [11]: Alkaline Phosphatase, Placental (ALPP) gene, ALPP (gene 250)
The experiment in a line: LTEA_HepaRG_ALPP: Life Technologies and Expression Analysis (LTEA) Assay for Alkaline Phosphatase, Placental (ALPP) gene using HepaRG (AID 2283468).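 For AC50: differentiated human HepaRG liver cells in serum-free induction medium.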 The method in brief:
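HepaRG, 48 h plating then 48 h dosing, serum-free induction medium, 0.5% DMSO. 8 conc, half-log, max 100 uM, duplicates. Endpoint: ALPP transcript by qRT-PCR, housekeeping-normalized; gain or loss fitted vs DMSO.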

Read-out in assay [12]: Bcl-2 (BAD) gene, BAD (gene 572)
The experiment in a line: LTEA_HepaRG_BAD: Life Technologies and Expression Analysis (LTEA) Assay for Bcl-2 (BAD) gene using HepaRG (AID 2283469). An outline of the steps:
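HepaRG, 48 h exposure, 8-pt half-log curve from 100 uM in 0.5% DMSO, duplicates. Readout: TaqMan qRT-PCR for BAD mRNA, housekeeping-normalised (ACTB/GAPDH/POLR2A); gain or loss fitted against DMSO baseline.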

Read-out in assay [13]: Bcl-2 (BAX) gene, BAX (gene 581)
Put plainly: LTEA_HepaRG_BAX: Life Technologies and Expression Analysis (LTEA) Assay for Bcl-2 (BAX) gene using HepaRG (AID 2283470). The method in brief:
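Human HepaRG cells treated in duplicate for 48 h across eight concentrations (max 100 uM, 0.5% DMSO); BAX expression measured by qRT-PCR.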

Read-out in assay [14]: adenosine kinase (ADK) gene, ADK (gene 132)
Put plainly: LTEA_HepaRG_ADK: Life Technologies and Expression Analysis (LTEA) Assay for adenosine kinase (ADK) gene using HepaRG (AID 2283471). The method in brief:
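ADK expression quantified by qRT-PCR, normalised to three housekeeping genes, after 48 h exposure of HepaRG cells to eight concentrations (top 100 uM, half-log steps, duplicate, 0.5% DMSO). Up- or down-regulation fitted relative to vehicle.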

Read-out in assay [15]: Alpha-fetoprotein (AFP) gene, AFP (gene 174)
Put plainly: LTEA_HepaRG_AFP: Life Technologies and Expression Analysis (LTEA) Assay for Alpha-fetoprotein (AFP) gene using HepaRG (AID 2283472). The method in brief:
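Measures AFP mRNA change in HepaRG after 48 h chemical exposure (8 half-log concentrations, highest 100 uM, 0.5% DMSO). Fold change relative to DMSO, fitted in both directions.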

Read-out in another assay: BCL2L11 (gene 10018)
Put plainly: LTEA_HepaRG_BCL2L11: Life Technologies and Expression Analysis (LTEA) Assay for Bcl-2 (BCL2L11) gene using HepaRG (AID 2283473). The method in brief:
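Read-out is BCL2L11 transcript level by qRT-PCR, normalized to three housekeeping genes and fitted bidirectionally against 0.5% DMSO vehicle. HepaRG cells received chemicals for 48 h in serum-free induction medium, 100 uM down in half-log dilutions.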

Read-out in assay [16]: Apolipoprotein A-V (APOA5) gene, APOA5 (gene 116519)
Put plainly: LTEA_HepaRG_APOA5: Life Technologies and Expression Analysis (LTEA) Assay for Apolipoprotein A-V (APOA5) gene using HepaRG (AID 2283474). The method in brief: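 Readout is APOA5 transcript level by qRT-PCR on Fluidigm dynamic arrays, normalized to three housekeeping genes. HepaRG cultures received chemicals for 48 h at up to 100 uM (half-log steps, 0.5% DMSO), with gain or loss scored relative to DMSO.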

Read-out in assay [17]: Apoptosis regulator Bcl-2 (Homo sapiens) (UniProt P10415)
Put plainly: LTEA_HepaRG_BCL2: Life Technologies and Expression Analysis (LTEA) Assay for Bcl-2 gene using HepaRG (AID 2283475). An outline of the steps: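 Each chemical was tested in duplicate on HepaRG cultures held in serum-free induction medium for 48 h, highest concentration 100 uM with half-log dilutions. Transcript levels came from multiplexed qRT-PCR, normalised to housekeeping genes; activity was scored in either direction relative to DMSO.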

Read-out in assay [18]: Bcl-2 (BID) gene, BID (gene 637)
The experiment in a line: LTEA_HepaRG_BID: Life Technologies and Expression Analysis (LTEA) Assay for Bcl-2 (BID) gene using HepaRG (AID 2283476). The method in brief:
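Assay used HepaRG hepatic cells treated 48 h in serum-free medium with half-log dilutions from 100 uM. Endpoint: BID mRNA, qRT-PCR, normalized to ACTB/GAPDH/POLR2A.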

Read-out in another assay: Caspase-3 (Homo sapiens) (UniProt P42574)
Put plainly: LTEA_HepaRG_CASP3: Life Technologies and Expression Analysis (LTEA) Assay for cysteine-aspartic acid protease (CASP3) using HepaRG (AID 2283477). An outline of the steps: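 Read-out is CASP3 mRNA level by TaqMan qRT-PCR in human HepaRG cells after 48 h chemical exposure. Eight half-log concentrations topping at 100 uM were tested in 0.5% DMSO; gain or loss was fitted relative to DMSO.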

Calls of active or inactive are those of the source. Rule for the calls: active = hit-call score of the fitted dose curve at least 0.9, where 1 is the maximum; inactive = score below 0.9.

Sequence of Apoptosis regulator Bcl-2 (Homo sapiens) (P10415 whole entry, looked up): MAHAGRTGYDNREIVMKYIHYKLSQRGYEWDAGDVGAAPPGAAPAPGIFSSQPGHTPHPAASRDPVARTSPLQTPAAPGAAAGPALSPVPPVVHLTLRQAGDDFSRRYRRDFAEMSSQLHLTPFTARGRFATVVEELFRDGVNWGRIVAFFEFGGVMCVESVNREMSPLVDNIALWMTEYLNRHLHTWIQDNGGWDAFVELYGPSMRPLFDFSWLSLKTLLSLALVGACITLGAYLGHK
Sequence of Broad substrate specificity ATP-binding cassette transporter ABCG2 (Homo sapiens) (Q9UNQ0 whole entry, looked up): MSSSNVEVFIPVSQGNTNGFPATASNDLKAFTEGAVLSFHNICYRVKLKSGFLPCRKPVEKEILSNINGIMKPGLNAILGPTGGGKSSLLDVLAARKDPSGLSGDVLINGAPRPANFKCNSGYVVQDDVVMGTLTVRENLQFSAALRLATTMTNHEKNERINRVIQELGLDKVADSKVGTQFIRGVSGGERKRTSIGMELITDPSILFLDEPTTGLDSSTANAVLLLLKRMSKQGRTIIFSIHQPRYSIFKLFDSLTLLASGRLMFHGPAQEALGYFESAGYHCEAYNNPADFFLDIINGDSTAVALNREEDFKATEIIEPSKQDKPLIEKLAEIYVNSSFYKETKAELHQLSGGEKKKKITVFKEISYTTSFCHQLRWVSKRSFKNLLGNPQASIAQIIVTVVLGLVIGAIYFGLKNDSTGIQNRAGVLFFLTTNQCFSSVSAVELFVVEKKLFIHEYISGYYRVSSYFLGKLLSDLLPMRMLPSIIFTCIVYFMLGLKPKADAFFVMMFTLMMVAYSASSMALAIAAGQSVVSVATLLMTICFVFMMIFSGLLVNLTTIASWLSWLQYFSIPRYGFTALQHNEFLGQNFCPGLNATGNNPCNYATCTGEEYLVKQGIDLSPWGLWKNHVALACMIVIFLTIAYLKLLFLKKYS
Sequence of Caspase-3 (Homo sapiens) (P42574 whole entry, looked up): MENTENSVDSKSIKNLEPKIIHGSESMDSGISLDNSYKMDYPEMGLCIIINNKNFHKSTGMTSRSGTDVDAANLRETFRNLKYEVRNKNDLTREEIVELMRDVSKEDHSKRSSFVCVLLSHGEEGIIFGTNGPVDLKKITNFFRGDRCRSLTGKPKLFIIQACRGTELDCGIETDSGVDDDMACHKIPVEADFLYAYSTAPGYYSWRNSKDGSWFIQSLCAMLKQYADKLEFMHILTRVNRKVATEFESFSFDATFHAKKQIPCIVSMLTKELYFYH

Take `CC(=O)c1ccccc1`: the result in assay [1], in assay [2], in assay [3], in [4], in assay [5] and in assay [6] was inactive. The compound was called inactive in [7], in [8], in assay [9], in assay [10], in assay [11] and in assay [12]. Moreover, the outcome (in [13]; in [14]; in assay [15]; with BCL2L11 (gene 10018); in assay [16]; in [17]) was inactive. Besides, in assay [18], the result was inactive.
Consider `Cc1ccc(S(=O)(=O)NC(=O)NN2CCCCCC2)cc1`, for which the call in [1], in assay [2], in [4], in assay [5], in assay [6] and in [7] was inactive. Besides, the compound was called inactive in [8], in assay [9], in assay [10], in assay [12], in assay [13] and in assay [14]. The compound was classed as inactive (in [15]; in the assay with BCL2L11 (gene 10018); in [16]; in assay [17]; in assay [18]). The half-maximal activity concentration (AC50) – broadly, the concentration giving half of the maximal activity seen – in assay [3] is 20.1 µM (active); in [11], 0.161 µM (active).
Consider `O=C(O)c1cccc(C(=O)O)c1`, for which the call in [1], in [2], in [3], in assay [4], in [5] and in [6] was inactive. The compound was called inactive in assay [7], in assay [8], in assay [9], in [10], in assay [11] and in assay [12]. The compound was classed as inactive (in assay [13]; in [14]; in assay [15]; in the assay with BCL2L11 (gene 10018); in assay [16]; in assay [17]). In addition, the compound was classed as inactive in assay [18].
On to `CCOc1ccc2[nH]cc(C(=O)NCc3ccccc3)c(=O)c2n1`, for which the compound was classed as inactive in [1], in [2], in assay [3], in assay [4], in assay [5] and in assay [6]. Besides, the result in assay [7], in assay [8], in assay [9], in assay [10], in [11] and in assay [12] was inactive. Further, the compound was called inactive (in [13]; in assay [14]; in the assay with BCL2L11 (gene 10018); in assay [16]; in [18]). The concentration at half-maximal activity (AC50) was 81.3 µM (active) in [15] and 0.662 µM (active) in [17].
Regarding `COCc1nnc(-c2ccc[n+]([O-])c2)n1-c1c(Cl)c(Cl)cc2[nH]c(=O)c(=O)[nH]c12`, the call in [1], in assay [2], in assay [3], in assay [4], in assay [5] and in assay [6] was inactive. In addition, the call in assay [7], in assay [8], in assay [9], in assay [10], in assay [11] and in assay [12] was inactive. The compound was called inactive (in assay [13]; in assay [14]; in assay [15]; with BCL2L11 (gene 10018); in [16]; in assay [17]). In addition, the compound was classed as inactive (in assay [18]; with Caspase-3 (Homo sapiens)).

The values are drawn from PubChem BioAssay (EPA / NIEHS).
